{"source": "PubChem BioAssay AID504373", "about": "(National Center for Advancing Translational Sciences (NCATS), 2011)", "note": "Several values for one entry are separate records, joined by “and”; a condition that tells them apart may be missing. Equal values may be shown once. Inconclusive results are not listed. The source holds several records for some structures; these can differ, active in one and inactive in another. Activity calls are given as the source filed them.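 How the source made its calls: active means fewer circulating green fluorescent tagged thrombocytes in treated fish, with no visible harm to the embryos; inconclusive means compound visibly harmful to the embryos; inactive means no drop in circulating tagged thrombocytes.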", "data": [{"assay": "qHTS Assay for Compounds Blocking the Interaction Between CBF-beta and RUNX1 for the Treatment of Acute Myeloid Leukemia: Zebrafish assay for Hematopoiesis, SAR for Probe", "details": "GFP-cd41 zebrafish embryos, microscopy, 5 days, at 10 uM, stronger effect = lower value", "source_text": "(§1) NIH Chemical Genomics Center [NCGC] NIH Molecular Libraries Probe Production centers Network [MLPCN] MLPCN Grant: X01MH083259-01 Assay Submitter (PI): Paul Liu NCGC Assay Overview: Core Binding Factor (CBF) abnormalities are associated with 20-25% of all acute myeloid leukemias (AML), of which 5-10% are further sub classified as acute myelomonocytic leukemia with eosinophilia, also known as M4Eo in the FAB classification scheme. This subtype of leukemia is usually associated with chromosome 16 inversion (p13:q22). Chromosome 16 inversion results in formation of the fusion oncogene CBFB-MYH11, which encodes the fusion protein CBF-beta-SMMHC. […] It has been hypothesized that the interference of CBF-beta and RUNX1 binding could have therapeutic implications for patients with CBF mediated leukemias. We developed a CBF-beta and RUNX1 binding assay in AlphaScreenTM format and optimized it for high throughput screening to search for inhibitors. The goal of this project is to screen MLPCN's compound collection (MLSMR) for identifying the inhibitors of the interaction between CBF-beta and RUNX1 proteins as research probes. If these probes work well in the animal models, the ultimate goal of this project is to development a new drug treatment for this disease. […] These fish contain a genomic modulation where GFP has been fused to cd41, a marker for thrombocytes, and thus circulating thrombocytes can be easily imaged in anesthetized fish.\n(§2) Assay protocol: GFP-cd41 zebrafish were kindly provided by the Liu lab. Zebrafish embryos were incubated with compound (<0.1% DMSO final) at 48 hours post fertilization, for 5 days. Embryos were manually scored under a microscope with GFP illumination for circulating GFP-tagged thrombocytes. Keywords: MLSMR, MLPCN, NIH Roadmap, qHTS, NCGC, Core binding factor, CBF, CBF-beta, Acute myeloid leukemia", "units": {"fish with circulating GFP thrombocytes": "%"}, "values": [{"molecule": "CN(C)CC(=O)Nc1ccc(Cl)cc1C(=O)c1ccc[nH]1", "fish with circulating GFP thrombocytes": 70}, {"molecule": "NCCCC(=O)Nc1ccc(Cl)cc1C(=O)c1ccc[nH]1", "fish with circulating GFP thrombocytes": 93.3}]}, {"assay": "qHTS Assay for Compounds Blocking the Interaction Between CBF-beta and RUNX1 for the Treatment of Acute Myeloid Leukemia: Zebrafish assay for Hematopoiesis, SAR for Probe", "details": "GFP-cd41 zebrafish embryos, microscopy, 5 days, at 25 µM, stronger effect = lower value", "source_text": "as §1, §2", "values": [{"molecule": "CC(C)[C@H](N)C(=O)Nc1ccc(Cl)cc1C(=O)c1ccc[nH]1", "fish with circulating GFP thrombocytes": "100% (inactive)"}, {"molecule": "NC(N)=NCCC[C@H](N)C(=O)Nc1ccc(Cl)cc1C(=O)c1ccc[nH]1", "fish with circulating GFP thrombocytes": "100% (inactive)"}, {"molecule": "CN(C)CC(=O)Nc1ccc(Cl)cc1C(=O)c1ccc[nH]1", "fish with circulating GFP thrombocytes": "59.4% (active)"}, {"molecule": "NC(=O)C[C@H](N)C(=O)Nc1ccc(Cl)cc1C(=O)c1ccc[nH]1", "fish with circulating GFP thrombocytes": "100% (inactive)"}, {"molecule": "CC(=O)Nc1ccc(Cl)cc1C(=O)c1ccc[nH]1", "fish with circulating GFP thrombocytes": "70.8% (active) and 100% (inactive)"}, {"molecule": "O=C(c1ccc[nH]1)c1cc(Cl)ccc1NC(=O)[C@@H]1CCCN1", "fish with circulating GFP thrombocytes": "100% (inactive)"}, {"molecule": "C[C@@H](N)C(=O)Nc1ccc(Cl)cc1C(=O)c1ccc[nH]1", "fish with circulating GFP thrombocytes": "100% (inactive)"}, {"molecule": "NCCCC(=O)Nc1ccc(Cl)cc1C(=O)c1ccc[nH]1", "fish with circulating GFP thrombocytes": "100% (inactive)"}, {"molecule": "CNCc1nc(-c2ccc[nH]2)c2cc(Cl)ccc2n1", "fish with circulating GFP thrombocytes": "100% (inactive)"}, {"molecule": "NCC(=O)Nc1ccc(Cl)cc1C(=O)c1ccc[nH]1", "fish with circulating GFP thrombocytes": "100% (inactive)"}, {"molecule": "N[C@H](Cc1ccccc1)C(=O)Nc1ccc(Cl)cc1C(=O)c1ccc[nH]1", "fish with circulating GFP thrombocytes": "100% (inactive)"}, {"molecule": "CNCC(=O)Nc1ccc(Cl)cc1C(=O)c1ccc[nH]1", "fish with circulating GFP thrombocytes": "100% (inactive)"}, {"molecule": "CC(C)(N)C(=O)Nc1ccc(Cl)cc1C(=O)c1ccc[nH]1", "fish with circulating GFP thrombocytes": "100% (inactive)"}, {"molecule": "CCC(=O)Nc1ccc(Cl)cc1C(=O)c1ccc[nH]1", "fish with circulating GFP thrombocytes": "100% (inactive)"}, {"molecule": "N[C@@H](CC(=O)O)C(=O)Nc1ccc(Cl)cc1C(=O)c1ccc[nH]1", "fish with circulating GFP thrombocytes": "100% (inactive)"}, {"molecule": "NCCC(=O)Nc1ccc(Cl)cc1C(=O)c1ccc[nH]1", "fish with circulating GFP thrombocytes": "100% (inactive)"}, {"molecule": "N[C@H](C(=O)Nc1ccc(Cl)cc1C(=O)c1ccc[nH]1)c1ccccc1", "fish with circulating GFP thrombocytes": "100% (inactive)"}, {"molecule": "Nc1ccc(Cl)cc1C(=O)c1ccc[nH]1", "fish with circulating GFP thrombocytes": "83.3% (active)"}, {"molecule": "C[C@H](N)C(=O)Nc1ccc(Cl)cc1C(=O)c1ccc[nH]1", "fish with circulating GFP thrombocytes": "100% (inactive)"}, {"molecule": "N[C@@H](CCC(=O)O)C(=O)Nc1ccc(Cl)cc1C(=O)c1ccc[nH]1", "fish with circulating GFP thrombocytes": "100% (inactive)"}, {"molecule": "NCCCC[C@H](N)C(=O)Nc1ccc(Cl)cc1C(=O)c1ccc[nH]1", "fish with circulating GFP thrombocytes": "100% (inactive)"}, {"molecule": "N[C@@H](Cc1ccccc1)C(=O)Nc1ccc(Cl)cc1C(=O)c1ccc[nH]1", "fish with circulating GFP thrombocytes": "100% (inactive)"}]}, {"assay": "qHTS Assay for Compounds Blocking the Interaction Between CBF-beta and RUNX1 for the Treatment of Acute Myeloid Leukemia: Zebrafish assay for Hematopoiesis, SAR for Probe", "details": "GFP-cd41 zebrafish embryos, microscopy, 5 days, at 50 uM, stronger effect = lower value", "source_text": "as §1, §2", "units": {"fish with circulating GFP thrombocytes": "%"}, "values": [{"molecule": "CC(=O)Nc1ccc(Cl)cc1C(=O)c1ccc[nH]1", "fish with circulating GFP thrombocytes": 66.7}, {"molecule": "Nc1ccc(Cl)cc1C(=O)c1ccc[nH]1", "fish with circulating GFP thrombocytes": 70.8}]}]}
